Laboratory results as given in PubChem BioAssay AID624330 (Southern Research Specialized Biocontainment Screening …, 2012).
Screen size: about 340,000 compounds; about 2,100 (0.62%) were called active. The list is a sample of the results. Results with a measured potency or affinity are listed apart. Values without a mark were called inactive.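 The calls were made as follows: active = first-screen hits whose inhibition reached a set limit at any dose in the follow-up dose series; inconclusive = inhibition above the set first-screen limit but never retested; inactive = the rest.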

The molecules below were run against Rac GTPase-activating protein 1 (Homo sapiens) (UniProt Q9H0H5) (assay: MgcRacGAP GTPase-activating activity inhibitors, confirmation, biochemical, ADP Hunter fluorescence, primary and confirmatory (AID 624330;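 also: fluorescence reports GDP produced by GAP-driven GTP hydrolysis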)). Details: MgcRacGAP-stimulated Rac1 GTP hydrolysis, at 30 µM, hits give high values, GST-tagged Rac1 F28L mutant substrate.
Sequence of Rac GTPase-activating protein 1 (Homo sapiens) (Q9H0H5 whole entry, looked up): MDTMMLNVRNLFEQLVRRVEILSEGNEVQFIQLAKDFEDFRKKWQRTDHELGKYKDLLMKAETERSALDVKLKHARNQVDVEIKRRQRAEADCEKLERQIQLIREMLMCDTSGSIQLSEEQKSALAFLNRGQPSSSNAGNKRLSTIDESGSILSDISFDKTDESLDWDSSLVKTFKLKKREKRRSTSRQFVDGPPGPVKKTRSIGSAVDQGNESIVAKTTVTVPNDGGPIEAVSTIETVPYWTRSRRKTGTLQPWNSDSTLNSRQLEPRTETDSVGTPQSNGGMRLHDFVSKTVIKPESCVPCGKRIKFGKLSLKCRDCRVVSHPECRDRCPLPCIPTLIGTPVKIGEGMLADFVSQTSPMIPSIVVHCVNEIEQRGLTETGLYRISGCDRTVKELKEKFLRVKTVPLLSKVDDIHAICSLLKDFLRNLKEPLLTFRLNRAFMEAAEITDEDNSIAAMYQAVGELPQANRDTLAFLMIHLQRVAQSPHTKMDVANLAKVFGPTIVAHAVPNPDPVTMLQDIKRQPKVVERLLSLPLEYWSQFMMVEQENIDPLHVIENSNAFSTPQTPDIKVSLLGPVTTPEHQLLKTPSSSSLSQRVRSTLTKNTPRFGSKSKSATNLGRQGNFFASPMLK
`O=C1OC(COc2ccc(Br)cc2)CN1c1ccccc1` (configuration not stated) gave an inhibition of 0.77%. Work on `Cc1ccc(OCc2nnc(SC(C)C(=O)O)n2Cc2ccccc2)cc1` (configuration not stated) yielded an inhibition of -1.5%. With `O=C(COC(=O)[C@@H]1CC(O)CN1S(=O)(=O)c1ccc2c(c1)OCCO2)Nc1ccccc1F` (some centres not stated) the inhibition was 1.86%. `O=C(c1ccc(Cl)nc1)N1CCN(C/C=C/c2ccccc2)CC1` gave an inhibition of 10.5%. `O=C(CN1C(=O)NC2(CCc3ccccc32)C1=O)c1c[nH]c2ccccc12` (configuration not stated) gave an inhibition of -3.1%. Work on `CN1CCN(C(c2cccc(Cl)c2)c2ccccc2Cl)CC1` (configuration not stated) yielded an inhibition of 7.6%. Molecule `CC1(C)C(=O)N(c2ccccc2)C1c1ccccc1O` (configuration not stated) has an inhibition of 3.93%. In the case of `Oc1ccc(/C=N/NC(=S)Nc2cccnc2)c(O)c1O`, the inhibition is reported as -102%. `Cc1cccc(OCC(=O)NCC(=O)N/N=C/c2ccc(O)cc2O)c1` gave an inhibition of 18.5%. For `O=C(CCCCCNC(=O)c1ccccc1)N/N=C/c1ccccc1O`, the inhibition was 3.53%. `O=C(CCCCCNC(=O)c1ccccc1)N/N=C/c1ccc(F)cc1` gave an inhibition of 6.47%. `Oc1ccc(C=NNC(=S)Nc2cccnc2)nc1` showed an inhibition of 7.4%. `O=C(COc1ccccc1)NCC(=O)N/N=C/c1ccccc1` showed an inhibition of 5.67%. For `FC(F)(F)c1cnc(COc2ccc(Cl)cc2Cl)c(Cl)c1`, the inhibition was 7.97%. In the case of `COc1ccccc1-c1cc(C(=O)NCc2ccco2)no1`, the inhibition is reported as 11.6%. Molecule `CCN(C[C@H]1N[C@@](C)(C(=O)OC)[C@H]2C(=O)N(C)C(=O)[C@@H]12)C(=O)Nc1ccc(C(F)(F)F)cc1` has an inhibition of 4.98%. For `COCCn1c(SC(C(=O)Nc2cc(C)ccc2OC)c2ccccc2)nnc1-c1ccc(Cl)cc1` (configuration not stated), the inhibition was 8.02%. `CC(C)COP(=O)(OCC(C)C)C(O)c1ccc2c(c1)OCO2` (configuration not stated) showed an inhibition of 2.18%. In the case of `N#Cc1c(-c2ccccc2)ccn(Cc2ccc(Cl)cc2)c1=O`, the inhibition is reported as 11.4%. For `COc1cc(CNC2CCCCC2OC)cc(OC)c1OC` (configuration not stated), the inhibition was 21.8%. `COc1cc(CNC2CCCC2)cc(OC)c1` showed an inhibition of 16.2%. `Cc1ccc(C)c(N2CCN(C(=O)Cc3ccc(NC4=NC5CS(=O)(=O)CC5S4)cc3)CC2)c1` (configuration not stated) was tested, and the inhibition was 15.3%. Molecule `O=C(CNc1ccc2c(c1)OCO2)N/N=C\c1cn(Cc2ccccc2)c2ccccc12` has an inhibition of 9.72%. `O=C(CNc1ccccc1)N/N=C/c1ccc2c(c1)OCO2` was tested, and the inhibition was 1.14%. Work on `CCOC(=O)Cc1csc(SC(C)C(=O)NC2CCCCC2C)n1` (configuration not stated) yielded an inhibition of 10.4%. `CC(=O)c1ccc(N2CCN(C(=O)c3noc4c3CSc3ccccc3-4)CC2)cc1` gave an inhibition of 10.2%. `c1ccc(Cn2nnnc2C(c2cccnc2)N2CCN(c3ccccc3)CC2)cc1` (configuration not stated) was tested, and the inhibition was 2.89%. `Fc1ccc(N2CCN(C(c3cccs3)c3nnnn3CCc3ccccc3)CC2)cc1` (configuration not stated) gave an inhibition of -2.42%. With `CCS(=O)(=O)NC(C)C(c1cccs1)N1CCN(c2ccc(F)cc2)CC1` (configuration not stated) the inhibition was 8.25%. `O=S(=O)(NCC(c1cccnc1)N1CCN(c2ccccc2)CC1)c1cccs1` (configuration not stated) gave an inhibition of 2.98%. In the case of `c1ccc(CCn2nnnc2C(c2cccs2)N2CCOCC2)cc1` (configuration not stated), the inhibition is reported as 6.38%. In the case of `COc1ccc(N2CCN(C(c3cccs3)C(C)NS(C)(=O)=O)CC2)cc1` (configuration not stated), the inhibition is reported as 27.8%. `O=S(=O)(NCC(c1cccnc1)N1CCN(c2ccc(F)cc2)CC1)c1cccs1` (configuration not stated) showed an inhibition of 5.99%. Work on `COc1ccc(N2CCN(C(c3ccccc3)c3nnnn3Cc3ccc(F)cc3)CC2)cc1` (configuration not stated) yielded an inhibition of 19%. For `CC1CCCC(NC(=O)CN2C(=O)NC(C)(c3ccccc3)C2=O)C1C` (configuration not stated), the inhibition was 2.02%. `O=C(N/N=C/c1ccoc1)c1ccc([N+](=O)[O-])cc1` showed an inhibition of 3.91%. Molecule `COc1cccc2cc(C(=O)N3CC(C)OC(C)C3)c(=O)oc12` (configuration not stated) has an inhibition of 5.05%. Work on `COC(=O)c1ccc(COC(=O)c2ccccc2OC)cc1` yielded an inhibition of -1.87%. Molecule `COc1ccc(C(=O)NNC(=O)c2ccccc2[N+](=O)[O-])cc1Br` has an inhibition of 2.78%. For `COc1ccc([C@H]2CC(=O)C=C(c3cccc(F)c3OC)C2)cc1`, the inhibition was 9.17%. With `Cc1ccc(C(=O)N2CCN(Cc3ccc4c(c3)OCO4)CC2)o1` the inhibition was 3.03%. For `O=C(c1cccc(F)c1)N1CCN(c2ccc([N+](=O)[O-])c(N3CCOCC3)c2)CC1`, the inhibition was 9.81%. For `CN1C(=O)CSC1=S`, the inhibition was 6.82%. Work on `O=c1[nH]nc(CNc2cccc(C(F)(F)F)c2)c2ccccc12` yielded an inhibition of 7.15%. `COc1ccc(OC)c(C(c2c(C)[nH][nH]c2=O)c2c(C)[nH][nH]c2=O)c1` gave an inhibition of 12.8%. `O=c1c(Cl)c(N2CCN(c3ccc(F)cc3)CC2)cnn1C12CC3CC(CC(C3)C1)C2` was tested, and the inhibition was -5.26%. `N#Cc1nnn2c1nc(N)c1c(F)cccc12` was tested, and the inhibition was 2.66%. With `Cc1ccc(S(=O)(=O)N(CC(=O)N2CCOCC2)c2ccccc2F)cc1` the inhibition was 2.11%. Molecule `COc1ccc(-c2nc3ccccc3s2)cc1O` has an inhibition of 11.7%. `Oc1ccc(-c2nc3ccccc3s2)cc1` showed an inhibition of 15.1%. `COc1ccc(-c2nc3ccccc3s2)cc1NC(C)=O` was tested, and the inhibition was -7.89%. In the case of `Oc1cccc(-c2nc3ccccc3s2)c1`, the inhibition is reported as 8.24%. With `Cc1ccc(OCC(=O)N(Cc2cccc(F)c2)C2CCS(=O)(=O)C2)cc1` (configuration not stated) the inhibition was 8.85%. `COc1ccc(C(=O)Sc2nncc3ccccc23)cc1` was tested, and the inhibition was -1.75%. In the case of `O=C(Nc1ccccc1SC(=O)c1ccccc1)c1ccccc1`, the inhibition is reported as 18.6%. Work on `CCc1nc2ccccc2c(C(=O)OCC(=O)N(C)Cc2ccccc2)c1C` yielded an inhibition of 3.21%. Molecule `CCN(CC(=O)Nc1ccc(NC(C)=O)cc1)CC(=O)Nc1cc(C)on1` has an inhibition of 5.22%. For `CCCCN(C)CCC(=O)Nc1ccc2c(c1)CCC2`, the inhibition was 6%. Work on `CCN(CC)CCNC(=O)c1ccc(NC(=O)c2ccc3c(c2)CCC3)cc1` yielded an inhibition of 3.69%. `CSCC(=O)Nc1cc(C)on1` was tested, and the inhibition was -9.86%. In the case of `O=C(NCc1ccccn1)Nc1cccc(F)c1`, the inhibition is reported as 7.66%. Work on `C=CCN(CC=C)c1ncnc2[nH]ncc12` yielded an inhibition of 0.33%.
